The campaign covered roughly 1,700 compounds. About 720 (42%) were called active.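 How the source made its calls: active means calcium response below the same-plate mean of wells given acetylcholine alone at its 80%-effect dose, minus 3 SD; inactive means the rest.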 So high a share suggests a set chosen from earlier hits. Only a sample is shown.
biological target: Muscarinic acetylcholine receptor M1 (Rattus norvegicus) (UniProt P08482); assay: rat M1 muscarinic receptor antagonists, confirmation, CHO cells, Fluo-4 calcium, duplicate (AID 677); settings: ACh EC80 antagonism, at 10 µM, active compounds read low;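 further: raw fluorescence intensity difference in arbitrary instrument units and not normalized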
Sequence (P08482 whole entry, looked up): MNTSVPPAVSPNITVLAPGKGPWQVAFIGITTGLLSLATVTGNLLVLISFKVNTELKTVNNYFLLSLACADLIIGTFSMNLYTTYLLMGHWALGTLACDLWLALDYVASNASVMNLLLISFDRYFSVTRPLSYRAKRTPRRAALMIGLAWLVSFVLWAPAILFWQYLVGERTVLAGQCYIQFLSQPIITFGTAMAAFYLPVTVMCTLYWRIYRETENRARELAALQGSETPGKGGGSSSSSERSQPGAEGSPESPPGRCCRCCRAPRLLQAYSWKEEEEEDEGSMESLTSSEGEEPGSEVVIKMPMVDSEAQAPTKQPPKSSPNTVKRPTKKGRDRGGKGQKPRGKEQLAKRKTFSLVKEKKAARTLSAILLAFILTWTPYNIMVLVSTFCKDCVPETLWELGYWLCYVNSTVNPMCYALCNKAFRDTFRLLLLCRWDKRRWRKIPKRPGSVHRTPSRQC

Structure (SMILES) | calcium response (max-min fluorescence)
Fc1ccc(N2CCN(Cc3ccc4c(c3)OCO4)CC2)cc1 | 588 (inactive)
CCOC(=O)C1SC2(C(F)(F)C(F)F)CC1(O)c1c(c(OC)c3occc3c1OC)O2 (stereo not given) | 516 (inactive)
COc1ccc(C2NCc3ccc4c(c3-n3cccc32)OCO4)cc1OC (stereo not given) | 455 (active)
COc1ccc(CN2CCN(c3ccccc3F)CC2)c(OC)c1 | 547 (inactive)
CC[N+]1(C)CCCC(OC(=O)C(O)(c2ccccc2)c2ccccc2)C1 (stereo not given) | 17.5 (active)

Reference: PubChem BioAssay AID677 (Vanderbilt High Throughput Screening Facility, 2007)
